Assay results reported in PubChem BioAssay (NCATS).
Inconclusive results are not listed. Entries that show only a call come without a potency. Calls of active or inactive are those of the source. The call rests on the fitted dose curve.

What was measured:
[1] = Primary qHTS for inhibitors of MERS-S pseudo-typed particle cell entry (AID 1479149); further: nearly all actives have a fitted effect of over 60% in size; further: potency means the concentration at half of the fitted maximal effect
[2] = Primary qHTS for Vero E6 cytotoxicity: counterscreen for inhibitors of SARS-S pseudo-typed particle cell entry (AID 1479150)
[3] = Primary qHTS for Huh7 cytotoxicity: counterscreen for inhibitors of MERS-S pseudotyped particle cell entry (AID 1479147)
[4] = Confirmatory qHTS for VERO E6 Cytotoxicity Assay: Counterscreen for SARS-CoV-2 CPE Assay (AID 1508605); further: series mostly up to about 20 µM; nearly all actives have a fitted effect of over 60% in size

Structure (SMILES)	Potency [1]	Potency [2]	Potency [3]	Potency [4]
Oc1ccc(Cl)c2cccnc12	inactive	inactive		
Cc1ccc(C(C)C)cc2c(C)ccc1-2	inactive	inactive	inactive	
O=C(OCc1ccccc1)c1ccccc1		inactive	inactive	
CN1[C@@H]2CC[C@H]1CC(OC(c1ccccc1)c1ccccc1)C2 (some centres not stated)	14.1 µM (active)	inactive	inactive	inactive
OCCN1CCN(CC/C=C2/c3ccccc3Sc3ccc(C(F)(F)F)cc32)CC1		inactive		
COc1ccc(-c2ccc3cc(C(=O)O)ccc3c2)cc1C12CC3CC(CC(C3)C1)C2		inactive	inactive	
CN(c1nccc(=O)[nH]1)C1CCN(c2nc3ccccc3n2Cc2ccc(F)cc2)CC1		inactive	inactive	
CC(=O)[C@H]1CC[C@H]2[C@@H]3C=CC4=CC(=O)CC[C@@]4(C)[C@@H]3CC[C@]12C		inactive	inactive	
COc1cc(C)nc(-n2nc(C)cc2OC)n1		inactive	inactive	
CC(=O)S[C@@H]1CC2=CC(=O)CC[C@]2(C)[C@H]2CC[C@@]3(C)[C@@H](CC[C@@]34CCC(=O)O4)[C@H]12	inactive	inactive		
O=c1[nH]c(=O)n([C@H]2C[C@H](O)[C@@H](CO)O2)cc1F	inactive	inactive		
CCN(CC)C(C)CN1c2ccccc2Sc2ccccc21 (configuration not stated)		inactive	inactive	
CNCCC=C1c2ccccc2CCc2ccccc21		inactive		inactive
O=C(O[C@H]1CN2CCC1CC2)N1CCc2ccccc2[C@@H]1c1ccccc1		inactive	inactive	
C=CCN1C[C@H](C(=O)N(CCCN(C)C)C(=O)NCC)C[C@@H]2c3cccc4[nH]cc(c34)C[C@H]21		inactive	inactive	
